Reference: PubChem BioAssay (NCATS)
Records with an inconclusive call do not appear. Active and inactive are the calls of the source. The call rests on the fitted dose curve; in most records, active means well fitted cell-killing curve with a large enough effect; inconclusive means small, poorly fitted or top-dose-only effect; inactive means flat fitted curve, though single readings scatter.

Experiment: qHTS of pediatric cancer cell lines to identify multiple opportunities for drug repurposing: Primary screen for BT-37 cells (AID 1347094)
Settings: BT-37 viability, CellTiter-Glo luminescence, 48 h; series mostly up to 57.3 µM
Source text: Drug repurposing or repositioning has been offered as a strategy for drug development in oncology programs. This approach has special potential for childhood cancers and other rare or orphan diseases, where the expected return on new drug development has been a disincentive to pharmaceuticals. […] In this project we exploit the poly-pharmacology of drugs to discover new indications via phenotypic screening of a panel of 19 well-characterized cell lines derived from solid tumors seen in children and adolescents. The goal is to identify approved drugs with previously unrecognized anticancer properties that has the potential to reveal new mechanisms and biological processes involved in carcinogenesis or drug resistance. We employed a titration-based paradigm (quantitative high-throughput screening or qHTS), where all compounds were tested at multiple concentrations for their effect on cell viability. Concentration-response curves (CRCs) were derived directly from the primary screen, and both potency and efficacy values were used to identify compounds with robust bioactivity profiles. We screened the NIH Chemical Genomics Center (NCGC) Pharmaceutical Collection (NPC) and Mechanism Interrogation Plate (MIPE) small molecule collections of approved and investigational compounds against these cell lines; and measured metabolically active cells after 48 hours of compound treatment as a proxy for cell viability. […] Assay Submitter: Nathalia J. Martinez, National Center for Advancing Translational Sciences, National Institutes of Health, Rockville, MD, USA; email: natalia.martinez@nih.gov Shen, M et al. Quantitative high-throughput phenotypic screening of pediatric cancer cell lines identifies multiple opportunities for drug repurposing. Oncotarget 2017 Dec 19;9(4):4758-4772. PMID 29435139.
The cells were obtained from University of North Carolina (UNC), Pediatric Preclinical Testing Program (PPT), and Coriell Institute (CI). qHTS cell viability assay: Cells were assayed in growth media at a density of 500-1,000 cells/well. Five microliters of cells were dispensed into 1,536-well, white, solid-bottom, TC-treated plates (Greiner Bio One) using a multidrop dispenser and incubated at 37 degrees C, 5% CO2, under a humidified atmosphere for 5 hours. Twenty-three nanoliters of compounds and controls (neutral control DMSO or positive control bortezomib at final concentration of 2.3 µM) were subsequently transferred by Kalypsys pintool. For primary screens, the MIPE collection was tested at 11-point dilutions (final concentrations range from 0.78 nM to 46 µM) and the NPC collection at 8-point dilutions (final concentrations range from 0.59 nM to 46 µM). Compounds tested in follow-up screens were assayed at 11-point dilutions. Cells were incubated for 48 hours, followed by addition of 3 µL of CellTiter-Glo (Promega). After a 15 min incubation at room temperature, samples were analyzed for luminescence intensity using a ViewLux High-throughput CCD imager equipped with clear filters.
Potency means the concentration at half of the fitted maximal effect.

With `O=C(O)c1ccc2c(c1)nc(Nc1cccc(Cl)c1)c1ccncc12` as the molecule, how does the Potency read?
The Potency was 7.69 µM (active).

Which Potency does the source give for `CN(c1ncccc1CNc1nc(Nc2ccc3c(c2)CC(=O)N3)ncc1C(F)(F)F)S(C)(=O)=O` here?
Its Potency is 9.68 µM (active).

For `O=C(Nc1cc(C(F)(F)F)cc(C(F)(F)F)c1)c1cc(Cl)ccc1O`, which Potency is on record?
The Potency was 0.968 µM (active).

With `COc1ccc(CC2SC(=O)NC2=O)cc1C(=O)NCc1ccc(C(F)(F)F)cc1` (stereo not given) as the molecule, how does the Potency read?
The Potency was “inactive”.

For `Nc1ccn([C@@H]2O[C@H](CO)[C@H](O)C2(F)F)c(=O)n1`, which Potency is on record?
Its Potency is 0.0306 µM (active).

With `C=CC(=O)Nc1cccc(Oc2nc(Nc3ccc(N4CCN(C)CC4)cc3OC)ncc2Cl)c1` as the molecule, how does the Potency read?
Its Potency is 27.3 µM (active).

With `CC1(O)CC(c2nc(-c3ccc4ccc(-c5ccccc5)nc4c3)c3c(N)nccn23)C1` (stereo not given) as the molecule, how does the Potency read?
Its Potency is 19.3 µM (active).

Which Potency does the source give for `Nc1ccccc1NC(=O)c1ccc(CNc2nccc(-c3cccnc3)n2)cc1` here?
The Potency was 3.06 µM (active).

For `Cc1nc2cnc3ccc(C#Cc4cccnc4)cc3c2n1-c1ccc(C(C)(C)C#N)cc1`, which Potency is on record?
The Potency was 0.217 µM (active).

With `CN[C@H]1CCc2cc(OC)c(OC)c(OC)c2-c2ccc(OC)c(=O)cc21` as the molecule, how does the Potency read?
The Potency was 0.0061 µM (active).

Which Potency does the source give for `O=C(NCCS(=O)(=O)c1ccc(C(F)(F)F)cn1)c1ccc(Cl)cc1` here?
The Potency was “inactive”.

With `C[C@]1(CO)CN(c2cc(C(=O)Nc3ccc4c(c3)-c3c(c(C(N)=O)nn3-c3ccc(F)cc3)CC4)c(Cl)cn2)C[C@@]1(C)CO` as the molecule, how does the Potency read?
The Potency was 5.44 µM (active).

With `COc1ccc2c(OCc3nnc4ccc(-c5ccccc5)nn34)ccnc2c1` as the molecule, how does the Potency read?
The Potency was “inactive”.

For `Fc1cc(-c2cccc3ncc(-c4cnn(C5CCNCC5)c4)nc23)cc(F)c1CN1CCOCC1`, which Potency is on record?
The Potency was 24.3 µM (active).

Which Potency does the source give for `CC[C@H]1CN2CCc3cc(OC)c(OC)cc3[C@H]2C[C@@H]1C[C@@H]1NCCc2cc(OC)c(OC)cc21` here?
Its Potency is 0.544 µM (active).

With `CN(C)CC=CC(=O)Nc1cc2c(Nc3ccc(F)c(Cl)c3)ncnc2cc1O[C@H]1CCOC1` as the molecule, how does the Potency read?
Its Potency is 21.7 µM (active).

With `C[C@H]1C[C@@H]2[C@@H]([C@@H](O)C[C@@]3(C)[C@H]2CC[C@]3(O)C(=O)CO)[C@@]2(C)C=CC(=O)C=C12` as the molecule, how does the Potency read?
Its Potency is “inactive”.

For `O=C(CCCCCCC(=O)Nc1ccc([C@H]2O[C@@H](CSc3nc(-c4ccccc4)c(-c4ccccc4)o3)C[C@@H](c3ccc(CO)cc3)O2)cc1)NO`, which Potency is on record?
Its Potency is 15.3 µM (active).

With `O=C(c1ccc(Nc2nccc(-c3cc4ccccc4s3)n2)cc1)N1CCC(N2CCCC2)CC1` as the molecule, how does the Potency read?
The Potency was 24.3 µM (active).

For `Cc1ccc(C(=O)Nc2ccc(CN3CCN(C)CC3)c(C(F)(F)F)c2)cc1C#Cc1cnc2cccnn12`, which Potency is on record?
The Potency was 6.85 µM (active).

For `Cc1coc2c1C(=O)C(=O)c1c-2ccc2c1CCCC2(C)C`, which Potency is on record?
Its Potency is 21.7 µM (active).

For `c1cc(-c2cnn3cc(-c4ccc(OCCN5CCCCC5)cc4)cnc23)ccn1`, which Potency is on record?
The Potency was 17.2 µM (active).

Which Potency does the source give for `CC(C)Nc1cc(C(F)(F)F)cc2nc(NC(=O)c3cccnc3)nn12` here?
The Potency was “inactive”.

With `O=C(CCCCCCNC(=O)c1cnc(N(c2ccccc2)c2ccccc2)nc1)NO` as the molecule, how does the Potency read?
Its Potency is 15.3 µM (active).

With `COc1cc2c(Oc3ccc(-c4cnc(Nc5ccc(F)cc5)n(C)c4=O)cc3F)ccnc2cc1OCCCN1CCOCC1` as the molecule, how does the Potency read?
The Potency was 24.3 µM (active).

With `O=C(NC1CCNCC1)c1[nH]ncc1NC(=O)c1c(Cl)cccc1Cl` as the molecule, how does the Potency read?
The Potency was 1.37 µM (active).

Which Potency does the source give for `COC(=O)Nc1ccc(-c2nc(N3CCOCC3)c3cnn(C4CCN(Cc5cccnc5)CC4)c3n2)cc1` here?
The Potency was 0.544 µM (active).

For `CCc1c2c(nc3ccc(O)cc13)-c1cc3c(c(=O)n1C2)COC(=O)[C@]3(O)CC`, which Potency is on record?
The Potency was 0.0086 µM (active).

Which Potency does the source give for `CC(=O)Nc1sc2c(c1-c1nc3ccccc3s1)CNC2` here?
The Potency was 15.3 µM (active).

Which Potency does the source give for `O=C1CCC[C@@H]2[C@H]3CCC[N+]4([O-])CCC[C@@H](CN12)[C@@H]34` (stereo not given in full) here?
The Potency was “inactive”.

Which Potency does the source give for `Nc1ccc(C(=O)c2cc3c(ccc4ccccc43)[nH]2)cc1` here?
Its Potency is 7.69 µM (active).

For `O=c1[nH]nc(Sc2ncc([N+](=O)[O-])s2)n1-c1ccc2c(c1)OCCO2`, which Potency is on record?
Its Potency is 21.7 µM (active).

For `CNC(=O)c1ccccc1Nc1nc(Nc2ccc(N3CCOCC3)cc2OC)ncc1Cl`, which Potency is on record?
Its Potency is 7.69 µM (active).

For `Cc1ccc(-c2ncn(-c3ccc(Nc4nccc(-c5cccc(N6CCOCC6)c5)n4)cc3)n2)cn1`, which Potency is on record?
Its Potency is 0.122 µM (active).

For `CN(C)CCCN=c1c2ccccc2n(C)c2[nH]c(=O)n(C)c(=O)c12`, which Potency is on record?
The Potency was 4.85 µM (active).

With `Nc1nccc(Oc2ccc(NC(=O)c3c[nH]cc(-c4ccc(F)cc4)c3=O)cc2F)c1Cl` as the molecule, how does the Potency read?
Its Potency is 2.17 µM (active).

For `Nc1ncnc2c1c(-c1cnc3[nH]ccc3c1)nn2C1CCCC1`, which Potency is on record?
The Potency was 1.72 µM (active).

For `NCC(=O)Nc1ccc(-n2nc(C(F)(F)F)cc2-c2ccc3c(ccc4ccccc43)c2)cc1`, which Potency is on record?
Its Potency is 24.3 µM (active).

With `COc1cc2c(Oc3ccc(NC(=O)C4(C(=O)Nc5ccc(F)cc5)CC4)cc3F)ccnc2cc1OCCCN1CCOCC1` as the molecule, how does the Potency read?
Its Potency is 27.3 µM (active).

With `CC(=O)SC[C@@H](C)C(=O)N1CCC[C@H]1C(=O)N[C@@H](Cc1ccccc1)C(=O)O` as the molecule, how does the Potency read?
The Potency was “inactive”.
